From PubChem
An excerpt weighted towards active compounds, which were near 10% of everything screened.
HP1b chromo inh – inhibitors of HP1-beta chromodomain binding to methylated histone tails; AlphaScreen HP1-beta / biotin-H3K9me3 peptide binding; Potency, µM (top dose mostly 114 µM), for inactives: at the highest dose activity change, negative = inhibition, hits mostly inhibitors; 390,000 compounds, 0.56% hits; further: potency means the concentration at half of the fitted maximal effect; nearly all actives have a fitted effect of over 70% in size
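HP1-beta protein (50 nM final) preincubated 30 min at room temperature with biotinylated H3(1-18)K9me3 peptide (50 nM) in PBS pH 7.4, 0.01% Tween-20, then compound added for 30 min. AlphaScreen streptavidin donor/nickel chelate acceptor beads (10 ug/mL final), 30 min dark, luminescence read.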
JMJD2A Tudor inh – inhibitors of human JMJD2A Tudor domain. O75164. Potency, µM (doses to about 114 µM), without a hit: top-dose activity change, negative = inhibition, hits mostly inhibitors. 390,000 compounds, 4.4% hits. AlphaScreen JMJD2A-Tudor / H3K4me3 peptide binding; further: potency means the concentration at half of the fitted maximal effect; on the % scale 0 is the no-effect control and ±100 the full control effect; nearly all actives have a fitted effect of over 50% in size
Six1-Eya2 blk – inhibitors of human Six1/Eya2 interaction | Q15475+O00167 | AlphaScreen GST-Six1/His-Eya2 binding, biochemical; stronger effect = lower value | activity change, % (no concentration beside the values) | 360,000 compounds, 0.56% hits | AID 651725; in the data active means activity change below about -65%; inconclusive means mostly about -30% to -63%; further: on the % scale 0 is the no-effect control and ±100 the full control effect
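GST-Six1 + His-Eya2 (5X stock: 250/500 nM); Tris pH 8.0, 300 mM NaCl, 0.05% BSA, 0.02% Tween 20; GSH donor/Ni acceptor beads; 1 h 37 °C dark; AlphaScreen readout.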
BAZ2B block – BAZ2B (human) inhibition; 360,000 compounds, 4.4% hits; AlphaScreen BAZ2B-H3K14Ac peptide displacement; Potency, µM (titrated, usually from 114 µM), for inactives: at the top dose activity change, negative = inhibition, hits mostly inhibitors; further: potency means the concentration at half of the fitted maximal effect; on the % scale 0 is the no-effect control and ±100 the full control effect; nearly all actives have a fitted effect of over 60% in size
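BAZ2B (50 nM) with biotin-H3(5-23)K14Ac peptide (50 nM) in PBS pH 7.4, 0.01% Tween-20, preformed 30 min, then compound 30 min at room temperature; top concentration 110uM. AlphaScreen streptavidin donor/nickel chelate acceptor beads (10 ug/mL final), 20 min dark, signal read.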
G9a block – inhibitors of human histone lysine methyltransferase G9a; G9a H3K9 monomethylation, AlphaScreen, 2 h; Potency, µM (highest dose often 102 µM), for the others: at the highest dose activity, negative = inhibition, actives largely listed as inhibitors; 350,000 compounds, 8.8% hits; Q96KQ7; AID 504332; further: potency means the concentration at half of the fitted maximal effect; on the % scale 0 is the no-effect control and ±100 the full control effect; nearly all actives have a fitted effect of over 75% in size
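AlphaScreen detection with an anti-monomethyl H3K9 antibody quantified product after a 2 h room-temperature reaction containing 500 nM biotinylated H3K9 peptide, 20 µM SAM and 20 nM enzyme, which had been preincubated 15 min with compound.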
CtBP-E1A inh – inhibitors of CtBP/E1A interaction; AlphaScreen GST-E1A/His-CtBP binding, 1536-well; stronger effect = lower value; 340,000 compounds, 0.49% hits; activity change, % (concentration not given with the values); in the data active means activity change below about -65%; inconclusive means mostly about -30% to -63%; further: on the % scale 0 is the no-effect control and ±100 the full control effect
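In 5 uL wells, 23 nL compound meets equimolar GST-E1A and His-CtBP (5X stock 125 nM each) for 2 h, 37 °C. Beads (5X, 50 ug/mL) then 1 h, 37 °C, dark.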
* = called active by the depositor; ? = inconclusive; nt = no result given; [ ] = dose if it differs, or a comment. Unless noted, the call rests on the fitted dose curve; in most records, active means well fitted inhibition curve with a large enough effect; inconclusive means small, poorly fitted or top-dose-only effect; inactive means no such curve, though single readings can be large or run the other way.

SMILES | HP1b chromo inh | JMJD2A Tudor inh | Six1-Eya2 blk | BAZ2B block | G9a block | CtBP-E1A inh
N#Cc1cn(CCOc2ccccc2F)c2ccccc12 | 118% | 34%[57.1 µM] | 15 | 52% | 90%[59 µM] | 15
COC(=O)c1ccc2nc(C3CCCCC3)c(Cc3cccc(Cl)c3)n2c1 | nt | nt | 2 | nt | nt | 5
COc1ccc(N2CCN(C(c3cccs3)C(C)NC(=O)C(=O)N3CCCC3)CC2)cc1 (stereo unspecified) | -4% | ? | -13 | 40µM* | 45µM* | -13
O=C(Nc1ccc(-c2ccco2)cc1)C1CCCN(Cc2ccc(CO)o2)C1 (stereo unspecified) | -13% | ? | -13 | ? | nt | -5
Cn1c(=S)[nH]c2cc(C(=O)N3CCN(Cc4cccs4)CC3)ccc2c1=O | 57% | -10% | nt | nt | nt | nt
Cc1cnc(C=NNC(N)=S)c2cccc(N)c12 | ? | 50µM* | -79* | nt | nt | -2
CC(C)(CC(=O)O)CC(=O)Nc1ccc2c(c1)ncn2CCc1ccccc1 | 43% | 3% | 3 | 2% | -12% | 1
Cc1nc(NC(=O)c2ccccc2)sc1C | -2% | -19% | 0 | -4% | 12%[0.501 µM] | nt
COc1ccc(OC)c(NC(=O)C2=C(C)C(=O)OC23CCN(C(C)C)CC3)c1 | 24% | -1% | nt | -1% | -40%[59 µM] | nt
O=C(N/N=C1/CCS(=O)(=O)c2ccc(F)cc21)c1ccccn1 | 41% | 13µM* | ? | 20µM* | 11% | ?
Cc1ccc(-c2cc[n+](Cc3ccccc3)cc2)cc1 | -8% | ? | 2 | -17% | -1% | 2
Cc1ccc(C(=O)Nc2cccc3cccnc23)cc1C | 139% | 106% | 2 | 61% | 151% | 6
COc1ccc(C(=O)/C=C/c2ccc(O)cc2)c(O)c1CC=C(C)C | ? | 45µM* | ? | ? | ? | -27
COc1ccc(C(CNS(=O)(=O)c2cccc(F)c2)N2CCCC2)cc1 (stereo unspecified) | 3% | -28% | -3 | nt | nt | 1
Cc1cc(C)cc(OCC(=O)Nc2ccc(S(=O)(=O)Nc3onc(C)c3C)cc2)c1 | 32% | -22% | nt | -7% | ? | nt
O=C1OC2(CCCCC2)OC(=O)C1=CNc1nc2ccccc2s1 | 29% | -21% | 0 | ? | ? | 12
CC(C)CC(N)c1csc(Nc2ccc(C(=O)NCCCO)cn2)n1 (stereo unspecified) | nt | nt | -70* | nt | nt | -78*
COc1ccc(C(=O)Nc2ccc(S(=O)(=O)Nc3onc(C)c3C)cc2)c(OC)c1 | -3% | -24% | -9 | -3% | ? | 0
O=[N+]([O-])c1ccc2c(c1)nc1n2CCN(c2ccccc2)C1 | 52% | -26% | -17 | ? | 13µM* | 0
CCC(=O)N1CCc2cc(Br)cc(S(=O)(=O)NCCc3ccc(OC)c(OC)c3)c21 | 40% | 1% | nt | 0% | -3%[59 µM] | nt
CC(C)N(Cc1ccccc1)C(=O)COC(=O)C1CCN(c2ccc(C(F)(F)F)cn2)CC1 | ? | 11% | 0 | 6% | 35µM* | 12
O=C1CCCC/C1=N\Nc1ccc(OCc2ccccc2)cc1 | -6% | -29% | 2 | -23% | 40µM* | -6
